From PubChem BioAssay
Calls of active or inactive are those of the source. Unless noted, no rule for the calls is given here.

Key:
[1] = compound effects on lung adenocarcinoma cell viability – A549, calcein-AM fluorescence, 48 h, basal, profiling panel (AID 1162); conditions: higher = more signal; also: test concentration not given here
[2] = compound effects on differentiated 3T3-L1 adipocyte viability – cell-based, 3T3-L1 adipocytes, calcein-AM fluorescence, 48 h, basal, profiling panel (AID 1163); conditions: 3T3-L1 adipocytes viability, higher = more signal; also: test concentration not given here
[3] = compound effects on hepatocellular carcinoma cell viability – HepG2, calcein-AM fluorescence, 48 h, basal, profiling panel (AID 1164); conditions: higher = more signal; also: test concentration not given here
[4] = compound effects on multiple myeloma cell viability – MM1S, calcein-AM fluorescence, 48 h, basal, profiling panel (AID 1165); conditions: higher = more signal; also: test concentration not given here
[5] = calcein-AM signal in unstimulated myeloma cells – cell-based, calcein-AM fluorescence, 48 h, PK04 Diversity Set, profiling panel (AID 1166); conditions: RPMI8226 myeloma viability, higher = more signal;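 also: cells grown under basal conditions without added stimulus; test concentration not given here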
[6] = JC-1 mitochondrial signal, unstimulated HepG2 cells – cell-based, JC-1 fluorescence, 24 h, 100 nL compound, profiling panel (AID 1167); conditions: HepG2 mitochondrial potential, higher = more signal; also: test concentration not given here
[7] = JC-1 mitochondrial signal, unstimulated adipocytes – cell-based, JC-1 fluorescence, 3T3-L1 adipocytes, 24 h, 100 nL compound, profiling panel (AID 1168); conditions: JC-1 mitochondrial fluorescence, higher = more signal, called active from +8 up or from −8 down; also: test concentration not given here
[8] = JC-1 mitochondrial signal, unstimulated myeloma cells – cell-based, JC-1 fluorescence, RPMI8226, 24 h, 100 nL compound, profiling panel (AID 1169); conditions: JC-1 mitochondrial potential fluorescence, higher = more signal; also: test concentration not given here
[9] = JC-1 mitochondrial signal, unstimulated MM1S myeloma – cell-based, JC-1 fluorescence, 24 h, 100 nL compound, profiling panel (AID 1170); conditions: MM1S mitochondrial potential, higher = more signal; also: test concentration not given here
[10] = resazurin metabolic signal in A549 cells – cell-based, resazurin fluorescence, 24 h, PK04 Diversity Set, profiling panel (AID 1171); conditions: A549 viability, higher = more signal, called active from +8 up or from −8 down; also: test concentration not given here
[11] = resazurin metabolic signal in HepG2 cells – cell-based, resazurin fluorescence, 24 h, PK04 Diversity Set, profiling panel (AID 1172); conditions: HepG2 viability, higher = more signal; also: test concentration not given here
[12] = budding yeast growth changes without added modifier – OD600, strain BY4716, 24 h, basal condition, primary screen (AID 1173); conditions: S. cerevisiae BY4716 growth, OD600, 24 h; higher = more signal, called active from +8 up or from −8 down
[13] = viability profiling in MM1S myeloma cells – cell-based, resazurin fluorescence, basal, 24 h, PK04 Diversity Set, profiling panel (AID 1174); conditions: higher = more signal, called active from +8 up or from −8 down; also: test concentration not given here
[14] = target: Dihydroorotate dehydrogenase (quinone), mitochondrial (Plasmodium falciparum (isolate 3D7)) (UniProt Q08210); assay: inhibition of P. falciparum DHODH – biochemical, C-terminal His tag, absorbance 600 nm, primary screen (AID 1175); conditions: PfDHODH enzyme, DCIP absorbance 600 nm; higher = more signal, called active from +8 up or from −8 down;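 also: recombinant parasite enzyme with a five histidine tag at its C terminus; test concentration not given here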
Sequence of Dihydroorotate dehydrogenase (quinone), mitochondrial (Plasmodium falciparum (isolate 3D7)) (Q08210 whole entry, looked up): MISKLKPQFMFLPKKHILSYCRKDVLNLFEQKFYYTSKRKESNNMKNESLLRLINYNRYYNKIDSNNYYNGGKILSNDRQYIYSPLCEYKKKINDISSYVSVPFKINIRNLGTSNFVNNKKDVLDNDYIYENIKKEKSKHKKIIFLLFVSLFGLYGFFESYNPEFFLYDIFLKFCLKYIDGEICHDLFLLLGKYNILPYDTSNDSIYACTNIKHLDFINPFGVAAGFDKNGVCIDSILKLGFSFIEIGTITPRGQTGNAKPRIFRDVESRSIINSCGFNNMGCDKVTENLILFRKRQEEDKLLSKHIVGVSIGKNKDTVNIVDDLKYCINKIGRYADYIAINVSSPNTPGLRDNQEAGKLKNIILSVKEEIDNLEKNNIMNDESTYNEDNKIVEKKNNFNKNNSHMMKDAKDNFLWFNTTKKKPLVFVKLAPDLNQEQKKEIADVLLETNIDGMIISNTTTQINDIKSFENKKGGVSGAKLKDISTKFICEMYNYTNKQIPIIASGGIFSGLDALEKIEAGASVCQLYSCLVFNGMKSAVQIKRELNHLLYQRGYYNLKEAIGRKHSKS

[15] = inhibition of PAO1 biofilm formation – strain PAO1, LB-PBS medium, absorbance 600 nm, primary screen (AID 1176); also: test concentration not given here; conditions: P. aeruginosa PAO1 growth/biofilm, A600, 12 h; higher = more signal
[16] = growth modulation of vineyard yeast isolate – strain RM11-1a, OD600, basal, 24 h, primary screen (AID 1177);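 also: cultures grown under basal conditions with no added stressor; test concentration not given here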; conditions: S. cerevisiae RM11-1a growth, OD600, 24 h; higher = more signal, called active from +8 up or from −8 down
[17] = growth of efflux-deficient E. coli DRC39 – strain DRC39, OD650, 24 h, E. coli filamentation inducers, primary screen (AID 1178);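 also: growth measured as culture turbidity by optical density at 650 nm; test concentration not given here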; conditions: E. coli DRC39 acrAB, higher = more signal, called active from +8 up or from −8 down
[18] = growth of efflux-deficient E. coli DRC39 – strain DRC39, OD650, 48 h, E. coli filamentation inducers, primary screen (AID 1179);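 also: screen aims at cell division blockers that make cells filament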; conditions: E. coli DRC39 delta-acrAB growth, higher = more signal, called active from +8 up or from −8 down
[19] = viability profiling in RPMI8226 myeloma cells – cell-based, resazurin fluorescence, basal, 24 h, PK04 Diversity Set, profiling panel (AID 1180); conditions: higher = more signal;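 also: RPMI8826 multiple myeloma cell line at 5000 cells per well; test concentration not given here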
[20] = target: E3 ubiquitin-protein ligase XIAP (Homo sapiens) (UniProt P98170); assay: small molecules binding XIAP protein – biophysical, small-molecule microarray, fluorescence 635 nm, primary screen (AID 1181); conditions: higher = more signal;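 also: score merges 667 nm emission and signal to noise over triplicate slides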
Sequence of E3 ubiquitin-protein ligase XIAP (Homo sapiens) (P98170 whole entry, looked up): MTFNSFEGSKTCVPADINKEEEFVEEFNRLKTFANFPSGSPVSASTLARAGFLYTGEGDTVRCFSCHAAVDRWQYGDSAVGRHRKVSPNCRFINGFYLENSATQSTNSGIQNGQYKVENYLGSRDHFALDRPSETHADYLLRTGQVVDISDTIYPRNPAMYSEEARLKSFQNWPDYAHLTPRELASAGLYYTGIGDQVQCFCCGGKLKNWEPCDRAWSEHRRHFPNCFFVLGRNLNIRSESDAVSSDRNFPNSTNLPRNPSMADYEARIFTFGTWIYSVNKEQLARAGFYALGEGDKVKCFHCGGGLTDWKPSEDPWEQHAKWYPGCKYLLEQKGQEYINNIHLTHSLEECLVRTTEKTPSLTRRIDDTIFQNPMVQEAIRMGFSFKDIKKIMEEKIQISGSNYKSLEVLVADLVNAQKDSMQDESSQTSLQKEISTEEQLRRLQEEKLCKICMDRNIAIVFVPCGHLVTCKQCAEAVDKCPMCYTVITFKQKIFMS

| Compound | z-score [1] | z-score [2] | z-score [3] | z-score [4] | z-score [5] | z-score [6] | z-score [7] | z-score [8] | z-score [9] | z-score [10] | z-score [11] | z-score [12] | z-score [13] | composite z-score [14] | z-score [15] | z-score [16] | z-score [17] | z-score [18] | z-score [19] | composite z-score [20] |
| --- | --- | --- | --- | --- | --- | --- | --- | --- | --- | --- | --- | --- | --- | --- | --- | --- | --- | --- | --- | --- |
| COCCOC(=O)N1C(=O)[C@@]2(c3cc(C#CCC(C(=O)OC)C(=O)OC)ccc31)[C@H](C(=O)Nc1nc3ccccc3s1)[C@H]1C(=O)O[C@H](c3ccccc3)[C@H](c3ccccc3)N1[C@@H]2c1ccc(OCCO)cc1 | 0.4 | 0.502 | 0.593 | -0.733 | 0.427 | -3.27 | 1.05 (inactive) | -0.708 | 0.327 | 1.42 (inactive) | 0.318 | 1.18 (inactive) | 0.961 (inactive) | -0.859 (inactive) | 2.54 (inactive) | 2.25 (inactive) | -0.0125 (inactive) | 0.972 (inactive) | -0.177 | 0.214 |
| CN(C)CCCNC(=O)[C@@]1(Cc2ccccc2I)c2ccccc2C(=O)N(C2CCCCC2)[C@H]1c1ccc(CO)cc1 | -4.29 | -0.546 | -5.11 | -3.78 | -4.34 | -2.13 | 2.14 (inactive) | -1.01 | -2.49 | -6.91 (inactive) | -6.39 | -8.03 (active) | -8.24 (active) | 0.201 (inactive) | 0.36 (inactive) | 0.996 (inactive) | 0.675 (inactive) | -0.707 (inactive) | -6.58 | 0.223 |
| CC1=C([C@H](O)CCc2ccccc2)[C@H](CO)n2c(=O)n(-c3ccccc3)c(=O)n2C1 | 0.229 | 0.273 | 0.862 | 0.5 | 0.874 | -0.303 | 0.603 (inactive) | -0.237 | -1.16 | -0.331 (inactive) | 0.331 | -2.79 (inactive) | 0.199 (inactive) | -1.34 (inactive) | 0.589 (inactive) | -1.97 (inactive) | 1.19 (inactive) | 1.35 (inactive) | 0.12 | -0.237 |
| C=CCNC(=O)[C@H]1[C@@H]2C(=O)O[C@@H](c3ccccc3)[C@@H](c3ccccc3)N2[C@@H](c2ccc(OCCO)cc2)[C@]12C(=O)Nc1ccccc12 | 0.375 | 1.35 | -0.503 | 0.287 | -0.62 | -1.21 | -0.00331 (inactive) | -0.522 | -0.377 | 1.02 (inactive) | 0.429 | 0.997 (inactive) | 1.13 (inactive) | -0.26 (inactive) | -0.172 (inactive) | 1.69 (inactive) | 0.237 (inactive) | -0.564 (inactive) | 0.608 | 0.347 |
| COC(=O)[C@@]1(Cc2ccc(F)cc2)[C@H]2c3cc(C(=O)N(C)C)n(C)c3C[C@H]2CN1C(=O)c1ccccc1 | 0.888 | -0.0909 | -0.408 | -0.364 | -0.119 | 0.216 | -0.574 (inactive) | -0.325 | -0.481 | -0.452 (inactive) | -0.476 | 0.109 (inactive) | -0.911 (inactive) | 0.0197 (inactive) | 0.026 (inactive) | 0.626 (inactive) | -0.657 (inactive) | -0.705 (inactive) | -0.521 | 0.147 |
| CC=CC(O)C1C=CC2C(=O)NC(=O)C2N1Nc1ccc(Cl)cc1Cl (stereo not given) | -1.54 | -0.883 | -1.14 | -0.866 | -0.624 | -2.04 | -1.04 (inactive) | 0.501 | -0.446 | -0.458 (inactive) | -1.2 | -11.4 (active) | -1.53 (inactive) | 0.733 (inactive) | 0.723 (inactive) | 1.52 (inactive) | -0.427 (inactive) | -0.356 (inactive) | -1.68 | -0.113 |
| CCCCCC1=C2CNC(Cc3ccccc3)(C(=O)OC)C=C2C(C)C1=O (stereo not given) | -1.33 | 0.598 | -1.14 | -2.69 | -3.65 | 1.14 | -1.55 (inactive) | -0.608 | -0.32 | -0.605 (inactive) | -1.19 | 1.36 (inactive) | -1.79 (inactive) | -0.461 (inactive) | 0.026 (inactive) | 0.546 (inactive) | -0.767 (inactive) | -0.217 (inactive) | -1.5 | -0.138 |
| C=CCOC(=O)[C@H]1[C@@H]2C(=O)O[C@@H](c3ccccc3)[C@@H](c3ccccc3)N2[C@@H](c2ccc(OCCOC(=O)[C@@H]3C[C@@H]4C(=O)N[C@@H](CCCCNC(C)=O)C(=O)N4[C@@H]3c3cccc(OCCO)c3)cc2)[C@]12C(=O)Nc1ccccc12 | -0.389 | 0.585 | -0.567 | -0.0545 | 0.879 | 1.24 | 2.61 (inactive) | -0.615 | -0.966 | -0.165 (inactive) | -0.16 | 1.19 (inactive) | 0.222 (inactive) | 0.277 (inactive) | 2.87 (inactive) | 1.52 (inactive) | 0.253 (inactive) | 0.0636 (inactive) | 0.147 | 0.0623 |
| COCCCNC(=O)[C@@]1(CCC(=O)OC(C)(C)C)COC(c2ccc(OCCCO)cc2)=N1 | -0.487 | 0.129 | -0.642 | -1.43 | -0.24 | 0.195 | -1.05 (inactive) | -0.438 | 0.012 | 2.45 (inactive) | 1.18 | -0.579 (inactive) | 1.27 (inactive) | -0.176 (inactive) | -0.978 (inactive) | -0.561 (inactive) | 0.391 (inactive) | 0.624 (inactive) | 0.928 | -0.0272 |
